In the library only some 6.7% were active in any assay of this set; here they are far more common.
C diff HTS: blocks growth of Clostridium difficile; Clostridium difficile clinical isolate growth, OD600, 24 h; active compounds read low; growth activity, negative = inhibition, % at 16 µg/mL (by protocol); 86,000 compounds, 0.25% hits; AID 1259249;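 active = mean growth activity at or below -80% and every replicate also at or below -80%; inconclusive = mean at or below -80% but some replicate above -80%; inactive = mean growth activity above -80%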;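 note: 0% = DMSO wells and -100% = levofloxacin 16 µg/mL wells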
T cruzi growth-1: T. cruzi proliferation inhibition; inhibition, % at 8.34 µM; T. cruzi beta-gal in NIH3T3, GalScreen luminescence, 90 h; 77,000 compounds, 5.9% hits;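 active = mean inhibition above about 93%, with at least 55% of replicates each passing it, limit read from the data, passing the limit was not always enough; inconclusive = only one of those two conditions holds; inactive = neither condition holds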
Pf Dd2 inh: blocks growth of Plasmodium falciparum Dd2 parasites | P. falciparum Dd2 growth, SYBR Green, 72 h; active compounds read low | activity change, % at 10 µM | 94,000 compounds, 2.3% hits | AID 1159554; in the data active = activity change below about -80%; inconclusive = no clear call, values can overlap the other calls
T cruzi growth-2: Trypanosoma cruzi proliferation inhibition. shares compounds with T cruzi growth-1. T. cruzi beta-gal in NIH3T3, GalScreen luminescence, 90 h. inhibition, % at 8.35 µM. 5,600 compounds, 72% hits. AID 651739;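 active = mean replicate inhibition above about 95% and at least 55% of replicates individually reaching it, limit read from the data; inconclusive = only one of the two criteria is met; inactive = neither criterion is met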
T cruzi growth-3: Trypanosoma cruzi proliferation inhibition. shares compounds with T cruzi growth-1. T. cruzi beta-gal in NIH3T3, GalScreen luminescence, 90 h. inhibition, % at 2.09 µM. 5,600 compounds, 21% hits;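 active = mean inhibition above about 95%, with at least 55% of replicates also reaching it, limit read from the data; inconclusive = meets just one of the two conditions; inactive = meets neither condition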;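 note: plate controls were neutral control median for no effect and positive control median for full effect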
3T3 cytotox: cytotoxicity in mouse NIH/3T3 fibroblasts. shares compounds with T cruzi growth-1. NIH/3T3 viability, CellTiter-Glo ATP luminescence, 90 h. cytotoxicity (signal decrease), % at 8.35 µM. 5,600 compounds, 14% hits;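 active = mean signal decrease across replicates above about 35% based on untreated-well scatter, with enough replicates individually passing, limit read from the data; inconclusive = no rule stated though some were filed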;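 note: 0% = median of neutral control wells and 100% = median of positive control wells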
3T3 cytotox 2: cytotoxicity in mouse NIH/3T3 fibroblasts. shares compounds with T cruzi growth-1. NIH/3T3 viability, CellTiter-Glo ATP luminescence, 90 h. inhibition, % at 24.9 µM. 5,600 compounds, 56% hits;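 active = mean loss of cell viability signal at or above a set limit, and enough replicates individually reaching it; inconclusive = meets only the mean limit or only the replicate share; inactive = meets neither condition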;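 note: 0% = median of neutral control wells and 100% = median of positive control wells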
Starred values were filed as active, the others as inactive; ? = inconclusive; / = not tested or not shown.

SMILES	C diff HTS	T cruzi growth-1	Pf Dd2 inh	others
COc1ccc(S(=O)(=O)N(C)C[C@@H]2OCCCC[C@@H](C)Oc3ccc(NC(=O)NC4CCCCC4)cc3C(=O)N([C@@H](C)CO)C[C@@H]2C)cc1	9	86	?
C[C@@H]1CN([C@@H](C)CO)C(=O)c2cccc(NS(=O)(=O)c3ccc(F)cc3)c2O[C@@H]1CN(C)S(=O)(=O)c1ccc(Cl)cc1	-10	-9	-63
COCC#Cc1cnc2c(c1)C(=O)N([C@@H](C)CO)C[C@H](C)[C@H](CN(C)C(=O)Nc1cccc(F)c1)O2	2	1	-25
COCC#Cc1ccc([C@H]2[C@@H](CO)N3C(=O)CN(C(=O)CN4CCOCC4)C[C@@H]23)cc1	3	/	21
C[C@@H]1CN([C@H](C)CO)S(=O)(=O)c2ccc(C#CCN(C)C)cc2O[C@H]1CN(C)Cc1cccnc1	1	96*	-28	T cruzi growth-2=101*;T cruzi growth-3=93;3T3 cytotox=25;3T3 cytotox 2=42*
COc1ccc(S(=O)(=O)N(C)C[C@@H]2OCCCC[C@@H](C)Oc3ccc(NS(=O)(=O)c4c(C)noc4C)cc3C(=O)N([C@@H](C)CO)C[C@H]2C)cc1	-7	-16	-66
CC(=O)N(C)C[C@@H]1Oc2cc(C#CC3CCCCC3)ccc2S(=O)(=O)N([C@H](C)CO)C[C@H]1C	-16	?	-54	T cruzi growth-2=108*;T cruzi growth-3=93;3T3 cytotox=32;3T3 cytotox 2=64*
C[C@H](CO)N1C[C@H](C)[C@H](CN(C)S(=O)(=O)c2ccc(F)cc2)Oc2ccc(NS(=O)(=O)c3ccc(F)cc3)cc2C1=O	-8	51	-40
C[C@H](CO)N1C[C@H](C)[C@@H](CN(C)C(=O)c2ccc(F)cc2)Oc2cc(-c3cccc(C#N)c3)ccc2S1(=O)=O	-7	48	-51
C[C@H]1CN([C@@H](C)CO)S(=O)(=O)c2ccc(-c3ccccc3F)cc2O[C@@H]1CN(C)Cc1cncnc1	-7	35	-18
COc1ccc2c3c([nH]c2c1)[C@@H](CO)N(CC1CC1)CC31CN(Cc2cc(F)ccc2F)C1	10	/	-10
Cc1ccc(S(=O)(=O)Nc2ccc3c(c2)C(=O)N([C@@H](C)CO)C[C@H](C)[C@H](CN(C)S(=O)(=O)c2cccs2)OCCCC[C@H](C)O3)cc1	-8	/	/
Cc1ccc(S(=O)(=O)N(C)C[C@H]2OCCCC[C@H](C)Oc3ccc(NS(C)(=O)=O)cc3C(=O)N([C@@H](C)CO)C[C@H]2C)cc1	-3	6	-15
C/C=C/c1ccc2c(c1)O[C@@H](CN(C)Cc1ccccc1)[C@@H](C)CN([C@@H](C)CO)S2(=O)=O	1	37	-17
C/C=C/c1ccc([C@H]2[C@@H](CNC(=O)C3CC3)N(C(=O)NCCC)[C@H]2CO)cc1	2	97*	-11	T cruzi growth-2=69;T cruzi growth-3=44;3T3 cytotox=-21;3T3 cytotox 2=-21
CNC[C@@H]1OCCCC[C@@H](C)Oc2ccc(NC(=O)c3ccncc3)cc2C(=O)N([C@@H](C)CO)C[C@H]1C	-1	49	5
CN1C(=O)c2cc(NC(=O)c3cccc(F)c3)ccc2OC[C@H]2O[C@H](CC(=O)N3CCc4ccccc4C3)CC[C@@H]21	-2	42	1
C/C=C/c1ccc2c(c1)O[C@H](CN(C)C(=O)C1CCC1)[C@@H](C)CN([C@H](C)CO)S2(=O)=O	/	75	3
CS(=O)(=O)N1[C@H](CO)[C@@H](c2ccccc2)C12CN(C(=O)C1CC1)C2	4	/	15
CNC(=O)C[C@@H]1CC[C@H]2[C@@H](COC[C@H](O)CN2S(=O)(=O)c2ccccc2Cl)O1	-6	/	14
C[C@@H]1CCCCO[C@H](CN(C)C(=O)CCC(F)(F)F)[C@@H](C)CN([C@@H](C)CO)C(=O)c2cc(NC(=O)CCCN(C)C)ccc2O1	-2	1	22
COc1ccc(S(=O)(=O)N[C@H]2CC[C@@H](CCn3cc(-c4ccccc4F)nn3)O[C@@H]2CO)cc1	-3	-9	-43
COc1ccccc1CNC(=O)C[C@H]1C[C@H]2c3cc(NC(=O)Nc4ccccc4F)ccc3O[C@H]2[C@@H](CO)O1	2	30	32
CCC(=O)N(C)C[C@@H]1Oc2cc(-c3ccccc3F)ccc2S(=O)(=O)N([C@H](C)CO)C[C@@H]1C	4	50	4
C[C@H]1CN([C@@H](C)CO)S(=O)(=O)c2ccc(C#Cc3cccnc3)cc2O[C@H]1CN(C)C(=O)Nc1ccc2c(c1)OCO2	-1	102*	?	T cruzi growth-2=64;T cruzi growth-3=43;3T3 cytotox=8;3T3 cytotox 2=11
SMILES	C diff HTS	T cruzi growth-1	Pf Dd2 inh	others
C[C@@H]1CN([C@H](C)CO)C(=O)Cc2cc(NS(=O)(=O)c3ccc(Cl)cc3)ccc2O[C@@H]1CN(C)Cc1ccc2c(c1)OCO2	10	99*	20	T cruzi growth-2=106*;T cruzi growth-3=38;3T3 cytotox=?;3T3 cytotox 2=42*
C[C@H]1CN([C@@H](C)CO)C(=O)c2ccccc2-c2ccccc2CO[C@@H]1CN(C)Cc1cccc(C(F)(F)F)c1	28	/	-16
O=S(=O)(Cc1ccccc1)N1CCCCN2[C@H](C1)[C@H](c1ccc(-c3cncnc3)cc1)[C@@H]2CO	1	33	-26
C[C@H]1CCCCO[C@@H](CN(C)C(=O)Nc2ccccc2)[C@@H](C)CN([C@@H](C)CO)C(=O)c2cc(NC(=O)Nc3ccccc3)ccc2O1	-6	?	-20	T cruzi growth-2=110*;T cruzi growth-3=10;3T3 cytotox=-6;3T3 cytotox 2=18
CN1C(=O)c2cc(NC(=O)c3ccc(F)c(F)c3)ccc2OC[C@H]2O[C@@H](CC(=O)N[C@@H]3CCN(Cc4ccccc4)C3)CC[C@H]21	4	110*	/	T cruzi growth-2=116*;T cruzi growth-3=86;3T3 cytotox=1;3T3 cytotox 2=27*
O=C(Cc1ccncc1)NCC[C@@H]1CC[C@H](NC(=O)C2CCC2)[C@@H](CO)O1	/	-25	10
C[C@@H]1CCCCO[C@@H](CN(C)CC2CC2)[C@H](C)CN([C@@H](C)CO)C(=O)c2cc(NC(=O)Nc3ccc(C(F)(F)F)cc3)ccc2O1	4	26	-56
N#C[C@@H]1[C@@H](c2ccc(C#Cc3ccccc3F)cc2)[C@@H](CO)N1C(=O)C1CCCCC1	3	102*	-28	T cruzi growth-2=109*;T cruzi growth-3=70;3T3 cytotox=-9;3T3 cytotox 2=80*
CCCN1C[C@@H](C)[C@H](OC)CN(C)C(=O)c2cc(NS(=O)(=O)c3ccccc3)ccc2OC[C@H]1C	/	91*	-66	T cruzi growth-2=98*;T cruzi growth-3=41;3T3 cytotox=2;3T3 cytotox 2=-5
Cc1noc(C)c1S(=O)(=O)N(C)C[C@H]1OCCCC[C@H](C)Oc2ccc(NC(=O)Nc3ccccc3)cc2C(=O)N([C@H](C)CO)C[C@H]1C	-3	/	?
O=C(NC1CCCC1)N1CC(=O)N2[C@H](C1)[C@H](c1ccc(-c3cccc(F)c3)cc1)[C@@H]2CO	-3	/	7

Assay outcomes from PubChem BioAssay.
